# TAR Tat displ – HIV-1 TAR-Tat binding disruption; HIV-1 TAR RNA, Tat peptide displacement FRET; active compounds read high; z-score (concentration not given with the values); actives 0.6% (n = 100,000); active = z-score of 3 or more in at least 2 runs
# CDC25B CDK2 inh – human CDC25B-CDK2/CyclinA binding inhibition; HTRF CDC25B-CDK2/CyclinA binding, anti-His/anti-Flag; active compounds read high; actives 0.72% (n = 94,000); z-score (test concentration not listed); in the data active = z-score above about 3.2
# A number is an active result; n = inactive; x = not tested or not shown; ! = not active in a repeat. Most compounds without a hit are left out; they make up all but 0.86% or so of the library.
SMILES,TAR Tat displ,CDC25B CDK2 inh
C=CCN1C(=S)NC2(O)c3ccccc3C(=O)C12O (stereo not drawn),x,n
O=C(O)c1cc(=O)c2cccc(O)c2[nH]1,5.3,x
COc1cccc2c(=O)c(NC(=O)NCC3CCCO3)c[nH]c12 (stereo not drawn),n,n
Cc1ccc2c(c1)-c1cc(C)nn1C(c1cccc(O)c1O)N2 (stereo not drawn),18.8,n
CC(=O)N1c2ccc(S(=O)(=O)N3c4ccccc4CC3C)cc2CC1C (stereo not drawn),n,x
Nc1c(C(=O)NCc2ccco2)sc2nc(N3CCCC3)c3c(c12)CCCC3,n,n
O=S(=O)(O)c1cc[n+]([O-])cc1,x,4.4
O=C(Cn1c(=O)oc2ccc(C(=O)N3CCCCC3)cc21)Nc1nccs1,n,x
O=S1(=O)C[C@H](NCCc2ccc(F)cc2)[C@@H](S(=O)(=O)c2cccs2)C1,n,n
COc1cccc(CNc2nc3ccccc3c3nc(-c4ccccc4)nn23)c1,n,n
CCc1nnc2sc(/C=C/c3ccco3)nn12,8.4,n
Cc1nn(-c2nc3ccccc3[nH]2)c2c1C(c1ccc(C(=O)O)cc1)CC(=O)N2 (stereo not drawn),25.1,x
CN(C)CCCNc1cc(N2CCCCC2)c2noc3c2c1C(=O)c1ccccc1-3,n,n
NC1=NC(c2ccccc2Cl)CC(=O)N1 (stereo not drawn),n,x
COc1cccc2c1Oc1ncccc1NC2,n,8.6
CN(C(=O)CN1C(=O)CSc2ccc(S(=O)(=O)N3CCCC3)cc21)C1CCCCC1,n,x
CCOC(=O)c1c(C)[nH]c(C)c1S(=O)(=O)N1CCC(C(=O)NCCC2=CCCCC2)CC1,n,x
Cc1ccc(C)c(S(=O)(=O)Nc2cc(-c3c(O)ccc4ccccc34)c(O)c3ccccc23)c1,x,n
O=C(O)C1Cc2c([nH]c3ccccc23)C(c2ccccc2)N1 (stereo not drawn),x,n
O=C(O)Cn1ncn2c(c(-n3cccc3)c3c4c(sc32)CCCC4)c1=O,n,n
COc1cc(-c2oc3cc(O)cc(O)c3c(=O)c2O)ccc1O,n,x
CCCc1cc(=O)n2[nH]c(-c3ccco3)nc2n1,n,x
O=C1CC(c2ccco2)CC2=C1C(c1ccccc1)C1=C(N2)c2ccccc2C1=O (stereo not drawn),n,12
CC(=O)Nc1nc(C)c(-c2csc(NCc3ccccc3)n2)s1,x,6.84
C(=C\c1nn2cnnc2s1)/c1ccco1,21,n
SMILES,TAR Tat displ,CDC25B CDK2 inh
COc1ccc(Cl)cc1Nc1nc(-c2c(C)nc3ccccn23)cs1,8.3,n
CS/C(Nc1ccc(F)cc1)=C(/C#N)C(=O)c1ccco1,x,n
Cc1sc2c(c1C)CSC(C(=O)NCCN1CCCC1)=C2,6.31,x
COc1cccc(C2C(C#N)=C3N=C(N)c4ccccc4N3C3=C2C(=O)CCC3)c1 (stereo not drawn),n,n
Cc1cc2nc(CSc3ccccc3N)c(=O)[nH]c2cc1C,n,x
O=C(Nc1cc(F)ccc1F)c1cc2cc3ccc(Cl)cc3nc2o1,n,x
Oc1ccc(Cl)cc1C=Nc1ccc2cn[nH]c2c1,x,9.1
COc1ccc(-c2cc(=O)c3c(O)cc(O)cc3o2)cc1,n,x
COc1cccc(C=Nc2ccccc2SCCC#N)c1O,x,6.9
Cc1cc(C)cc(OCc2cc(=O)n3oc(C)cc3n2)c1,n,n
O=C(CN1C(=O)c2ccccc2S1(=O)=O)Nc1ccc(N2CCCC2)cc1,14.9,11.3
COc1ccccc1/C=C/c1nn2c(Cc3ccccc3)nnc2s1,n,n
CCOC(=O)C1CCCN(c2cc(NCCCC(=O)O)c3c4c(onc24)-c2ccccc2C3=O)C1 (stereo not drawn),20.7,10.6
Cc1noc(C)c1S(=O)(=O)Nc1ccc2[nH]ccc2c1,x,n
Cc1ccc(C2CC(=O)N3CN(C4CCCC4)CSC3=C2C#N)cc1 (stereo not drawn),n,n
CC(/C=N/O)=N\Nc1ccccc1,x,n
CCNc1cc(N2CCOCC2)c2noc3c2c1C(=O)c1ccccc1-3,11,n
COc1ccc(N2CSC3=C(C#N)C(c4ccc(Br)cc4)CC(=O)N3C2)cc1 (stereo not drawn),n,5.33
Cc1cc(NC(=O)CS(=O)(=O)c2ccc3c(c2)S(=O)(=O)N=CN3)ccc1F,n,x
COc1ccc(Oc2ccc([N+](=O)[O-])cc2-c2nc(-c3ccccn3)no2)cc1,x,n
COc1ccc(-c2coc3cc(OCc4ccc(Br)cc4)cc(O)c3c2=O)cc1OC,n,n
O=C(c1ccccc1)N1CCN(c2nc3nc[nH]c(=O)c3[nH]2)CC1,x,n
O=C(Cn1cnc(S(=O)(=O)N2CCc3ccccc32)c1)Nc1ccc(F)cc1F,n,x
C=CCn1c(=O)c(C(=O)Nc2nc(C)cc(C)n2)c(O)c2ccccc21,n,x
O=C(NC(NC(=S)Nc1ccccc1Br)C(Cl)(Cl)Cl)c1ccccc1 (stereo not drawn),x,n
SMILES,TAR Tat displ,CDC25B CDK2 inh
Clc1cccc(-c2nnc3sc(-c4ccco4)nn23)c1,n,n
Cc1ccc2c(=O)c(C(=O)c3ccc(F)cc3)c[nH]c2n1,n,x
CC(=O)Nc1ccc(NC(=O)CSc2ncnc3ccccc23)cc1,x,n
CCOC(=O)C1CCN(c2ncnc3sc(C(=O)O)c(C)c23)CC1,16,x
COc1ccccc1NC(=O)CSc1nc(-c2cccs2)nc2cc(=O)[nH]n12,n,x
CCN1CCN(C(=O)c2c(C)oc3c2cc(OC(C)=O)c2ccccc23)CC1,n,7.7
Cc1ccc(-c2cnnc(-n3nc(C)c4c3NC(=O)CC4c3ccc(C(=O)O)cc3)n2)cc1 (stereo not drawn),n,n
CCCCC(=O)Nc1ccc2nc(NS(C)(=O)=O)sc2c1,n,x
Cc1nnc2c(NCCCN3CCOCC3)nc3ccccc3n12,n,n
Nc1ccc(C(=O)O)c(O)c1 (tested in a mixture with another compound),16,x
CCCCN1C(SCC)=NS(=O)(=O)c2ccccc21,n,x
COc1cc2ncc(C(=O)c3ccccc3)c(S(=O)(=O)c3ccccc3)c2cc1OC,n,n
CS(=O)(=O)Nc1nc2ccc(NC(=O)Cc3cccs3)cc2s1,16.1,x
Cc1ccc(Cl)c2c1NC(=O)C2(O)CC(=O)c1ccccc1 (stereo not drawn),n,16.8
O=C(O)c1cc(-c2ccccc2)nc2n[nH]c(-c3ccccc3)c12,n,x
CC(C)Oc1ccc(-c2noc(C3CCCN(S(=O)(=O)c4ccc(C(C)C)cc4)C3)n2)cc1 (stereo not drawn),n,x
CNC(=O)CCc1nc2sc3c(c2c(=O)[nH]1)CCCCC3,n,x
Cc1ccc(/C=C/c2nn3c(-c4ccoc4C)nnc3s2)cc1,n,n
COc1cccc(-c2nc(-c3ccc(OC)c(OC)c3)no2)c1,n,n
CN1C(C(=O)N2CCN(C(=O)C(C)(C)C)CC2)=CC(c2cccs2)=NS1(=O)=O,n,n
COc1cccc(Nc2cc(N3CCOCC3)c3noc4c3c2C(=O)c2ccccc2-4)c1,n,n
CSc1ccc(NC(=O)NCCN2CCc3ccccc3C2)cc1,n,12.7
Cc1nonc1NC(=O)Nc1ccncc1,n,9.17
Cc1ccc(/C=C/c2nn3c(-c4ccncc4)nnc3s2)cc1,n,n

# Source: PubChem (Center for Chemical Genomics, University of Michigan)
